Screens as filed in PubChem BioAssay.
Shown are actives, neighbours in structure and some others; about 9.3% of the full set was active somewhere.
SMN2 splice up = enhancers of SMN2 splice variant expression; Potency, µM (top dose mostly 46.1 µM), for inactives: at the top dose activity change, positive = activation, most hits filed as activators; 210,000 tested, 2.8% active; HEK293 SMN2-luciferase splicing reporter, luminescence, 30-36 h; note: % of control where 0% means no effect; nearly all actives have a fitted effect of over 55% in size
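HEK293 cells carry an SMN2 minigene-luciferase reporter in which exon 7 inclusion puts luciferase in frame. Cells were seeded at 2000 cells/well, attached for 10-12 hours, then exposed to compounds for 30-36 hours at 37C before ONE-Glo luminescence.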
ELG1 DNA repair = inhibitors of ELG1-dependent DNA repair in HEK293T cells | HEK293T ELG1-luciferase reporter, luminescence, 16 h; DNA damage induced by 5-fluorouridine | 330,000 tested, 2.3% active | AID 504467 | Potency, µM (titrated, usually from 46.1 µM), without a hit: at the highest dose activity change, negative = inhibition, most hits filed as inhibitors; note: % is set by controls: 0 for no effect and ±100 for the full control effect; nearly all actives have a fitted effect of over 55% in size
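Quantitative HTS, concentration-response format. 2,000 cells/well co-treated with 5-fluorouridine and compound, 16 hr in 5% CO2 at 37 °C; ONE-Glo luminescence read after 30 min.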
Rab9 promoter act = activators of Rab9 promoter. Potency, µM (doses to about 9.22 µM), for inactives: top-dose activation, negative = inhibition, hits mostly activators. 320,000 tested, 2.8% active. Huh7 Rab9 promoter-luciferase reporter, luminescence, 24 h; note: % of control where 0% means no effect; nearly all actives have a fitted effect of over 60% in size
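Promoter activation is measured as luciferase luminescence in Huh7 cells stably transfected with a Rab9 promoter–luciferase construct, following 24 h compound exposure at 37 °C and 10 min reagent incubation at ambient temperature.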
ELG1 genotox = inducers of genotoxicity in HEK293T ELG1-luciferase cells | HEK293T ELG1-luciferase reporter, luminescence, 16 h | Potency, µM (titrated, usually from 46 µM), inactives show top-dose activity change, positive = activation, most hits filed as activators | 330,000 tested, 1.3% active | AID 504466; note: % of control where 0% means no effect; nearly all actives have a fitted effect of over 60% in size
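Reporter readout depends on ELG1 protein level, which increases with genetic stress. After 16 hr compound exposure at 37 °C, luciferase activity was quantified using ONE-Glo.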
NPC1 promoter act = activates the NPC1 promoter. Huh7 NPC1 promoter luciferase reporter, 24 h. Potency, µM (series often up to 9.22 µM), without a hit: top-dose activation, hits mostly activators. 320,000 tested, 2.4% active. AID 485313; note: % of control where 0% means no effect; nearly all actives have a fitted effect of over 60% in size
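Quantitative HTS used a cell-based reporter: Huh7 cells stably bearing the NPC1 promoter upstream of luciferase were treated with compounds for 24 h, and promoter activation was read as luminescence.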
FLuc modulator = inhibits or activates purified firefly luciferase, miR-21 counter-screen. purified FLuc, Km substrates, luminescence inhibition. Potency, µM (titrated, usually from 57.5 µM), for the others: at the highest dose activity change, negative = inhibition, hits mostly inhibitors. 360,000 tested, 6.9% active;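 note: plate controls were vehicle for no effect and reference inhibitor for full effect; nearly all actives have a fitted effect of over 55% in size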
Target sequence (P08659 whole entry, looked up): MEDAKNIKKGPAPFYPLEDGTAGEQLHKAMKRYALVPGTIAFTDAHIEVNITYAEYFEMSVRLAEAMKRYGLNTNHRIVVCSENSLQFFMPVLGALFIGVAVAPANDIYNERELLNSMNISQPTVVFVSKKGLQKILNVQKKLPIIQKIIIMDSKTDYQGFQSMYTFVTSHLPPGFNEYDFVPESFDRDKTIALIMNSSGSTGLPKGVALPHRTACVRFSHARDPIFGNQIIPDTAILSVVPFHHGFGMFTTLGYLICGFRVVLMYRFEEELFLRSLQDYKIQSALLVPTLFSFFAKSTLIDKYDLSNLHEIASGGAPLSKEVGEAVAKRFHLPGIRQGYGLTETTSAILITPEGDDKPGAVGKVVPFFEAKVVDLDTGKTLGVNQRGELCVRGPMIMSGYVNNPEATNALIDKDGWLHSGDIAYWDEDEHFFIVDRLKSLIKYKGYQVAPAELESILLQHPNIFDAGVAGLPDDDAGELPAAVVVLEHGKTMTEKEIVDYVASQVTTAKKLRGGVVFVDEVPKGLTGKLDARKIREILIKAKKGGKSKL
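Purified P. pyralis luciferase (10nM final) with 10uM D-luciferin and 10uM ATP (Km levels) in 50mM Tris acetate pH 7.5, 10mM Mg acetate, 0.01% Tween-20, 0.05% BSA; qHTS 6-point titration, ~60 µM downward; luminescence read.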
Active calls of the source: *; [ ] = another dose, or the depositor's remark. Calls come from the whole dose curve; as a rule, active = well fitted curve in the direction sought with a large enough effect; inconclusive = small, poorly fitted or top-dose-only effect, or another doubt; inactive = no such curve, though single readings can be large; an effect the other way counts as inactive or inconclusive. Potency is the fitted concentration of half-maximal effect.

How did Cc1ccc(OC(=O)CSc2nnc(-c3cccs3)o2)cc1C do in these assays?
FLuc modulator: -1.9%

How did O=C(CCc1nnc(-c2ccccc2)o1)NC1CCCCC1 do in these assays?
ELG1 DNA repair: inconclusive; Rab9 promoter act: inconclusive; ELG1 genotox: inconclusive; NPC1 promoter act: 29.7%; FLuc modulator: 16.9µM*

How did CCn1nnc2cc(C(=O)Nc3ccc(Cl)cc3C)ccc21 do in these assays?
FLuc modulator: -9.5%

Results for O=C(C1CCN(c2nnc(N3CCCC3=O)s2)CC1)N1CCN(Cc2ccc3c(c2)OCO3)CC1 ?
SMN2 splice up: -28.3%; ELG1 DNA repair: 13µM*; Rab9 promoter act: -0.9%; ELG1 genotox: 0.6%; NPC1 promoter act: -7.5%; FLuc modulator: -0.8%

Results for CN(C)S(=O)(=O)c1ccc(C(=O)NCCSc2ccccc2)cc1 ?
SMN2 splice up: 18.4%; ELG1 DNA repair: inconclusive; Rab9 promoter act: inconclusive; ELG1 genotox: 10.3µM*; NPC1 promoter act: inconclusive; FLuc modulator: inconclusive

Results for Cc1ccc(/C=C2\SC(=S)N(CCCC(=O)Nc3ccccc3C(=O)O)C2=O)cc1 ?
ELG1 DNA repair: -0.4%; Rab9 promoter act: -1.9%; ELG1 genotox: 10.6%; NPC1 promoter act: 3.1%; FLuc modulator: 3.8%

What do the screens show for `N#CC(=C1CCCC1)c1nc(-c2cc3ccccc3oc2=O)cs1`?
SMN2 splice up: inconclusive; ELG1 DNA repair: inconclusive; Rab9 promoter act: 3.16µM*; ELG1 genotox: inconclusive; NPC1 promoter act: inconclusive; FLuc modulator: 2.13µM*

What do the screens show for `Cc1cccc(NC(=O)NC2COc3ccccc3C2)c1C` (configuration not stated)?
FLuc modulator: -2.1%

What do the screens show for `COc1ccc(O)cc1`?
SMN2 splice up: -10.9%; ELG1 DNA repair: 6.3%; ELG1 genotox: 10.0%

How did Cc1ccc(C(=O)Nc2ccccc2C(=O)O)cc1S(=O)(=O)N1CCCCCC1 do in these assays?
SMN2 splice up: inconclusive; FLuc modulator: 0.953µM*

Results for C=CCNc1ncnc2c1[nH]c1ccc(Cl)cc12 ?
SMN2 splice up: -79.5%; ELG1 DNA repair: 7.4%; Rab9 promoter act: 29.7%; ELG1 genotox: inconclusive; NPC1 promoter act: 5.3%; FLuc modulator: 12µM*

How did COc1ccc2c(c1)O[C@@H](c1cccc(C(F)(F)F)c1)[C@H](OC(=O)NCc1ccco1)C2=O do in these assays?
SMN2 splice up: 1.3%

Results for COc1ccc(/C=C/c2nc(N)nc(-c3ccccc3O)n2)cc1OC ?
SMN2 splice up: 14.2%; ELG1 DNA repair: 20.6µM*; Rab9 promoter act: 1.4%; ELG1 genotox: -1.4%; NPC1 promoter act: -1.5%; FLuc modulator: inconclusive

Results for CCOC(CNC(=O)c1ccc2nc(N3CCC(C)CC3)sc2c1)OCC ?
SMN2 splice up: -52.2%; ELG1 DNA repair: inconclusive; Rab9 promoter act: inconclusive; ELG1 genotox: inconclusive; NPC1 promoter act: inconclusive; FLuc modulator: 16.9µM*

What do the screens show for `CC1CCN(C(=O)c2ccc(S(=O)(=O)NCc3ccco3)cc2)CC1`?
ELG1 DNA repair: -2.4%; Rab9 promoter act: -1.6%; ELG1 genotox: -3.0%; NPC1 promoter act: -3.2%; FLuc modulator: 0.7%

Results for Cc1ccn2nc(C(=O)OCC(=O)N(CC(C)C)C3CCS(=O)(=O)C3)nc2n1 (configuration not stated) ?
ELG1 DNA repair: 14.0%; Rab9 promoter act: -1.9%; ELG1 genotox: 3.2%; NPC1 promoter act: 1.2%; FLuc modulator: -0.9%

Results for CCOC(=O)C1CCN(C(=O)CNC(=O)c2nn(-c3ccc(OC)c(Cl)c3)c(=O)c3ccccc23)CC1 ?
ELG1 DNA repair: 14.6µM*; Rab9 promoter act: 20.9%; ELG1 genotox: 1.5%; NPC1 promoter act: 24.5%; FLuc modulator: 2.69µM*

Results for C=CCn1c(SCc2ccc(C(=O)NCCO)cc2)nc2sc(C)c(C)c2c1=O ?
SMN2 splice up: -43.0%; ELG1 DNA repair: 0.0%; Rab9 promoter act: -0.2%; ELG1 genotox: 3.0%; NPC1 promoter act: -0.5%; FLuc modulator: inconclusive

Results for O=C(COC(=O)c1ccccc1Cl)NCCC1=CCCCC1 ?
SMN2 splice up: 7.3%; ELG1 DNA repair: inconclusive; Rab9 promoter act: 16.0%; ELG1 genotox: 15.5%; NPC1 promoter act: 2.9%; FLuc modulator: 16.9µM*

Results for COc1ccc(C(=O)c2oc3ccccc3c2N)cc1 ?
SMN2 splice up: 12.6µM*; ELG1 DNA repair: inconclusive; Rab9 promoter act: inconclusive; ELG1 genotox: 9.2µM*; NPC1 promoter act: 3.55µM*; FLuc modulator: 10.7µM*

Results for Cc1cnc(NC(=O)c2ccco2)s1 ?
SMN2 splice up: inconclusive; ELG1 DNA repair: inconclusive; Rab9 promoter act: inconclusive; ELG1 genotox: inconclusive; NPC1 promoter act: inconclusive; FLuc modulator: 21.3µM*

Results for Cn1c(O)c(N=Nc2ccccc2)c2ccccc21 ?
ELG1 DNA repair: 1.0%; Rab9 promoter act: -2.4%; ELG1 genotox: 3.2%; NPC1 promoter act: -1.2%; FLuc modulator: 26.9µM*

Results for COc1ccc(-c2csc(-c3ccc(O)cc3)n2)cc1 ?
ELG1 DNA repair: inconclusive; Rab9 promoter act: 2.3%; ELG1 genotox: inconclusive; NPC1 promoter act: -21.4%; FLuc modulator: 9.53µM*

Results for Cc1occc1C(=O)Nc1nnc(C(F)(F)F)s1 ?
SMN2 splice up: -29.4%; ELG1 DNA repair: -25.4%; Rab9 promoter act: 1.6%; ELG1 genotox: -5.2%; NPC1 promoter act: 0.5%; FLuc modulator: -20.5%

Results for COc1ccc(/C=C2\SC(=S)N(CCCCCC(=O)Nc3cc(C)on3)C2=O)cc1OC ?
ELG1 DNA repair: 0.7%; Rab9 promoter act: -6.6%; ELG1 genotox: 3.1%; NPC1 promoter act: -4.3%; FLuc modulator: 1.7%
